Only a selection was taken, and hits are over-represented in it overall.
Tgondii IFNg – inhibitors of Toxoplasma gondii growth with IFN-gamma; activity change, negative = inhibition, % (no concentration beside the values); AID 1259416; Toxoplasma gondii growth in IFN-gamma-treated host cells; active compounds read low; 3.8% of 69,000 active; in the data active = activity change below about -70%, passing the limit was not always enough;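 note: host cells are HeLa cells infected with Toxoplasma gondii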
Numbers without * were called inactive; ! = a repeat was not active.

What do the screens show for `O=C(Cn1c(=O)cc(C(=O)N2CCOCC2)c2ccccc21)Nc1ccc(F)c(Cl)c1`?
Tgondii IFNg: 12.0

What do the screens show for `O=C(CCN1Cc2ccccc2C1=O)Nc1cnn(Cc2ccc(F)cc2)c1`?
Tgondii IFNg: -15.5

How did O=C(Nc1ccc(-c2nc(-c3ccccc3)co2)cc1)c1cccs1 do in these assays?
Tgondii IFNg: 2.8

What do the screens show for `C=CC(=O)Nc1cccc(Sc2nc(Nc3ccc(N4CCN(C)CC4)cc3)ncc2Cl)c1`?
Tgondii IFNg: -81.6*

How did COCCNC(=O)c1nc(-c2cccc(F)c2)n2c1CCCCC2 do in these assays?
Tgondii IFNg: 94.2

What do the screens show for `CCOc1ccc(-c2cc3c(=O)n(Cc4nc(-c5ccc(C)cc5)oc4C)ccn3n2)cc1`?
Tgondii IFNg: -19.3

Results for Cc1nc(-c2ccc(Cl)cc2)sc1CCNC(=O)C(=O)Nc1ccc(C(N)=O)cc1 ?
Tgondii IFNg: 42.2

Results for COc1ccc(NC(=O)CS(=O)CC(=O)Nc2ccc(N3CCOCC3)cc2)cc1 (configuration not stated) ?
Tgondii IFNg: -1.5

How did COC(=O)c1sccc1S(=O)(=O)Nc1ccc(C)cc1 do in these assays?
Tgondii IFNg: 11.2

Results for C[C@]12CC[C@@H]3c4ccc(O)cc4C(=O)C[C@H]3[C@@H]1CC[C@@H]2O ?
Tgondii IFNg: -3.3

What do the screens show for `COc1cccc(C(=O)Nc2ccc(-c3nc(Cn4nc(C)cc4C)c(C)o3)cc2)c1`?
Tgondii IFNg: -62.4

Results for O=C(c1cc2cccnc2n(Cc2ccc(F)cc2)c1=O)N1CCN(c2cccc(Cl)c2)CC1 ?
Tgondii IFNg: -119.3*

How did COc1ccc(-c2nc(C)c(CCNS(=O)(=O)c3ccccc3F)s2)cc1 do in these assays?
Tgondii IFNg: 211.9

Results for Cc1ccsc1CN(C)C(=O)c1ccc(OCC(N)=O)cc1 ?
Tgondii IFNg: 6.4

What do the screens show for `COc1ccc(OS(=O)(=O)c2sc3ccc(Cl)cc3c2C)cc1`?
Tgondii IFNg: -104.0*

Results for Clc1ccc(CNc2nc(SCc3cccc(Cl)c3)nc3ccccc23)cc1 ?
Tgondii IFNg: 27.8

Results for COc1ccc(S(=O)(=O)CCNS(=O)(=O)c2sc(C)nc2C)cc1 ?
Tgondii IFNg: 1.9

How did Cc1oc(-c2ccc(NC(=O)c3cccc(C#N)c3)cc2)nc1Cn1cccn1 do in these assays?
Tgondii IFNg: 21.0

How did COc1ccc(-c2nc3c(s2)CN(S(=O)(=O)c2cccc(C)c2)CC3)cc1OC do in these assays?
Tgondii IFNg: -88.8*

What do the screens show for `Cc1oc(-c2ccc3ccccc3c2)nc1CN1CCN(S(N)(=O)=O)CC1`?
Tgondii IFNg: 36.2

Results for c1ccc2c(N3CCN(Cc4cc5n(n4)CCCNC5)CC3)nsc2c1 ?
Tgondii IFNg: -3.4

How did CCOC(=O)c1nc(Nc2ccc(F)c(Cl)c2)c2ccccc2n1 do in these assays?
Tgondii IFNg: -51.2

How did CCOc1cccc(C2c3[nH]c4ccccc4c3CCN2C(=O)C2CC2)c1 (configuration not stated) do in these assays?
Tgondii IFNg: inactive

What do the screens show for `CSc1nc(N)nc(COc2ccccc2Cl)n1`?
Tgondii IFNg: 47.2

How did COc1cccc(-c2nn(-c3ccccc3)cc2CN2CCN3CCCC3C2)c1 (configuration not stated) do in these assays?
Tgondii IFNg: -7.4

What do the screens show for `CNCC[C@H](Oc1cccc2ccccc12)c1cccs1`?
Tgondii IFNg: 19.0

What do the screens show for `CN1C(=O)c2cc(NC(=O)Cc3cccs3)ccc2OC[C@@H]2O[C@H](CC(=O)NCc3ccc(-c4ccccc4)cc3)CC[C@H]21`?
Tgondii IFNg: 6.7

How did CO[C@H]1CCN(C(=O)c2ccoc2)[C@H]2CN(Cc3ccncc3)C[C@@H]12 do in these assays?
Tgondii IFNg: -6.0

How did COc1cc(C(=O)Nc2ccc(-c3nc(-c4ccccc4)co3)cc2)cc(OC)c1OC do in these assays?
Tgondii IFNg: -20.1

What do the screens show for `Cc1ccc(S(=O)(=O)N(C)C[C@H]2OCCCC[C@H](C)Oc3ccc(NC(=O)c4ccncc4)cc3C(=O)N([C@@H](C)CO)C[C@@H]2C)cc1`?
Tgondii IFNg: -97.8*

How did COc1ccc(N2C(=O)CC(N3CCN(c4nc5ccccc5s4)CC3)C2=O)cc1 (configuration not stated) do in these assays?
Tgondii IFNg: 14.8

Results for COc1ncnc2c1CCN(CC1CCOC1)CC2 (configuration not stated) ?
Tgondii IFNg: 108.2

Results for Clc1ccc(SCc2csc(-c3ccc(Cl)cc3)n2)cc1 ?
Tgondii IFNg: -4.8

How did COc1ccccc1NC(=O)CSCC(=O)c1c(C)[nH]c2ccccc12 do in these assays?
Tgondii IFNg: 65.8

How did C#Cc1cccc(Nc2ncnc3cc(OCCOC)c(OCCOC)cc23)c1 do in these assays?
Tgondii IFNg: -46.9

What do the screens show for `CCn1ccnc1CN1CCCC(c2cncc(-c3cccc(Cl)c3)n2)C1` (configuration not stated)?
Tgondii IFNg: -109.7*

How did COc1cc2c(Nc3ccc(NC(=O)c4ccccc4)cc3)ncnc2cc1OCCCN1CCOCC1 do in these assays?
Tgondii IFNg: -76.0*!

What do the screens show for `COc1ccccc1-c1nc(Cn2nnc(-c3nc(-c4cccc(C)c4)no3)c2C)c(C)o1`?
Tgondii IFNg: -5.3

Results for O=C(Cn1ncc2c(N3CCN(c4ccccn4)CC3)ncnc21)Nc1ccccc1C(F)(F)F ?
Tgondii IFNg: 30.2

What do the screens show for `COc1ccccc1-c1ccc2c(c1)[C@@H]1[C@@H](CCN1S(=O)(=O)c1ccc(C)cc1)[C@H](CO)N2`?
Tgondii IFNg: -78.1*

How did COc1ccc(-c2cccc(-c3noc(C)n3)c2)c(OC)c1OC do in these assays?
Tgondii IFNg: -74.9*

What do the screens show for `Cc1ccc(C)c(NC(=O)c2ccc(-c3nc(CN4CCN(c5ccccc5)CC4)c(C)o3)cc2)c1`?
Tgondii IFNg: -40.1

Results for Cc1ccc(-c2noc(-c3c(O)c4ccccc4[nH]c3=O)n2)cc1C ?
Tgondii IFNg: 54.4

How did O=C(NC1CCCCC1)N1C[C@@H]2N[C@H](C1)C2c1ccc(-c2ccc(F)cc2)cc1 (some centres not stated) do in these assays?
Tgondii IFNg: -76.7*!

Results for COCCc1ncc(CN2CCC(c3cccc(Nc4cc(C)on4)n3)CC2)cn1 ?
Tgondii IFNg: 29.8

Results for COc1ccc2c3c([nH]c2c1)[C@H](CO)N(C(=O)Nc1cccc(F)c1)CC31CCN(S(=O)(=O)c2cccc(C)c2)CC1 ?
Tgondii IFNg: -53.8

What do the screens show for `CN(C)c1cc(Nc2ccccc2)c2c(=O)n(C)c(=O)n(C)c2n1`?
Tgondii IFNg: -83.7*

How did CCC(C(=O)N1CCC[C@@H]1C(=O)NCCc1csc(C)n1)c1ccccc1 (some centres not stated) do in these assays?
Tgondii IFNg: 16.4

What do the screens show for `Cc1cccc(NC(=O)N2CCc3nc(-c4ccccc4)sc3C2)c1`?
Tgondii IFNg: -6.4

What do the screens show for `CN(C)C1CCC2(CCN(Cc3cnn(C)c3)CC2)c2ccccc21` (configuration not stated)?
Tgondii IFNg: 9.2

How did c1ccc(Cc2cn[nH]c2C2CCN(c3cnccn3)CC2)cc1 do in these assays?
Tgondii IFNg: -14.1

Results for Cn1ccc2c(-c3cccc(O)c3)ccnc21 ?
Tgondii IFNg: -77.5*

How did O=C(c1ccncc1)N1CCC2(CCN2c2ncccn2)C1 (configuration not stated) do in these assays?
Tgondii IFNg: 5.5

Compound activity: PubChem, Broad Institute
